In PubChem BioAssay (Tox21):
Unmarked numbers belong to inactive results. Activity calls are given as the source filed them. Calls follow the shape of the dose curve; as a rule, active = well fitted curve in the direction sought with a large enough effect in the repeat runs; inconclusive = weak or mixed curves; inactive = flat fitted curve, though single readings scatter.

Experiment: qHTS assay to test for compound auto fluorescence at 590 nm (red) in HepG2 cell free culture (AID 720684)
Settings: cell-free medium autofluorescence, red 540/590 nm; series mostly up to 46 µM; fluorescence, % of Rose Bengal: at the top concentration
Procedure, shortened: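 Auto fluorescence equivalency versus Rose Bengal sodium, red channel Ex/Em 540/590 nm; compounds in cell-free MEM/10% FBS; DMSO vehicle control.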
% is scaled to controls: 0 for no effect and ±100 for the full control effect.

Going from CC12CCC(C1)C(C)(C)C2=O (stereo not given) to CC12CCC(C[N+](C)(CCC[N+](C)(C)C)C1)C2(C)C (stereo not given), the “fluorescence, % of Rose Bengal” value falls from -0.0075% to -0.0312%.

Compared with C[C@H](O)CN(C)C, CN(C)CCc1c[nH]c2ccc(Cn3cncn3)cc12 is lower in “fluorescence, % of Rose Bengal” value: 0.028% for the first, -0.0101% for the second.

Compared with C[C@H](Cc1ccc(O)c(O)c1)[C@@H](C)Cc1ccc(O)c(O)c1, N[C@@H](Cc1ccc(O)c(O)c1)C(=O)O is lower in “fluorescence, % of Rose Bengal” value: 0.0839% for the first, -0.137% for the second.

First: CN(Cc1ccccc1)Cc1ccccc1
Second: COc1cc(NS(C)(=O)=O)ccc1Nc1c2ccccc2nc2ccccc12
The “fluorescence, % of Rose Bengal” value of the first is lower: -0.209% for the first, 0.0338% for the second.

Compared with CN1C(=O)C[C@@H](C(=O)N[C@@H](Cc2cnc[nH]2)C(=O)N2CCC[C@H]2C(N)=O)NC1=O, O=C1CC[C@@H](C(=O)N[C@H]2C[C@@H]2c2ccccc2)N1 is higher in “fluorescence, % of Rose Bengal” value: 0.012% for the first, 0.025% for the second.

First: CCCn1c(=O)[nH]c(=O)c2[nH]cnc21
Second: O=C1c2ccccc2-c2n[nH]c3cccc1c23
The “fluorescence, % of Rose Bengal” value of the first is higher: -0.0749% for the first, -0.219% for the second.

Compared with N=C(N)c1ccc(/C=C/c2ccc(C(=N)N)cc2O)cc1, CC(C)(COP(=O)(O)OP(=O)(O)OC[C@H]1O[C@@H](n2cnc3c(N)ncnc32)[C@H](O)[C@@H]1OP(=O)(O)O)C(O)C(=O)NCCC(=O)NCCS (stereo not given in full) is lower in “fluorescence, % of Rose Bengal” value: 0.0648% for the first, -0.041% for the second.

Going from CCCCCCCC/C=C\CCCCCCCC(=O)N(CCO)CCO to CC(O)(c1ccc(Cl)cc1)c1ccc(Cl)cc1, the “fluorescence, % of Rose Bengal” value falls from 0.4% [at 91.3 µM] to 0.0461% [at 91.3 µM].

For CCCOC(=O)c1ccc(O)cc1, the outcome was “inactive”.
With O=C(N[C@H](CO)[C@H](O)c1ccc([N+](=O)[O-])cc1)C(Cl)Cl the outcome was “inactive”.
For CN=C(N)NCCC[C@H](N)C(=O)O, the outcome was “inactive”.

For NCC1CCC(C(=O)O)CC1 (stereo not given), the “fluorescence, % of Rose Bengal” value was -0.439% [at 18.6 µM].
